The nature of experiment [1]: Drug repurposing screens with cells derived from glioblastoma tumor samples (AID 1345199). Also: nearly all actives have a fitted effect of over 40% in size. To be noted: GBM patient neurospheres viability, ATP luminescence, 48 h. The method, boiled down: (§1)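 Four patient lines of CD133+ GBM neurospheres were screened at several concentrations; hits were retested in those lines plus three slower-growing GBM lines, using 48-hour treatment and ATP-based viability.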

Another experiment deals with astro (control astrocytes). The experiment is described as above. To be noted: viability, ATP luminescence, 48 h; series mostly up to 45.9 µM. The method, boiled down: as §1
The mark [2] stands for this setting: at 45.9 µM (top of the series), tumour line B.
Setting [3] is: at 45.9 µM (top of the series), tumour line D.
[4] abbreviates: at 46 µM (top of the series), tumour line A.
Setting [5] is: at 46.1 µM (top of the series), tumour line C.
The mark [6] stands for this setting: at 20 µM (top of the series), tumour line C.
Where [7] appears, read: at 21.2 µM (top of the series), tumour line B.
Setting [8] is: at 21.2 µM (top of the series), tumour line D.
Where [9] appears, read: at 21.3 µM (top of the series), tumour line A.

Values joined by “and” are separate entries in the source; they are usually repeats but may differ in a detail not shown here. Equal values may be shown once. Records with an inconclusive call do not appear. A number with no mark means an inactive call. Active and inactive are the calls of the source. Calls follow the shape of the dose curve; as a rule, active = well fitted inhibition curve with a large enough effect; inconclusive = small, poorly fitted or top-dose-only effect; inactive = flat fitted curve, though single readings scatter.
% is scaled to controls: 0 for no effect and ±100 for the full control effect; potency is read from the fitted curve at half-maximal effect.

Consider `CCC(C)[C@@H](N)C(=O)O` (stereo not given in full), for which the activity, negative = cell killing in experiment [1] (setting [2]) is -9.25%; in experiment [1] (setting [3]) it was -6.09%; in experiment [1] (setting [4]), -16.7%; in experiment [1] (setting [5]) it was 10.2%. Also, the Potency result with astro was “inactive”.
`[O]=[Bi][O][Bi]=[O]`: the activity, negative = cell killing in experiment [1] (setting [2]) is -6.82%; in experiment [1] (setting [3]), -2.13%; in experiment [1] (setting [4]), 1.51%; in experiment [1] (setting [5]) it was 0.751%. In the experiment with astro, the Potency entry is “inactive”.
In the case of `CC(=O)N[C@@H]1C(O[C@H]2O[C@H](C(=O)O)C(O)[C@H](O)[C@H]2O)[C@H](O)[C@@H](CO)O[C@H]1O[C@@H]1C(C(=O)O)O[C@@H](O[C@H]2[C@H](O)[C@@H](CO)OC(O)[C@@H]2NC(C)=O)[C@H](O)[C@H]1O` (stereo not given in full), the activity, negative = cell killing was -6.99% in experiment [1] (setting [2]), -9.84% in experiment [1] (setting [3]), -10.4% in experiment [1] (setting [4]) and -7.36% in experiment [1] (setting [5]). For the same compound, the Potency entry in the experiment with astro was “inactive”.
Turning to `NC[C@H]1O[C@H](O[C@H]2[C@H](O)[C@@H](O[C@H]3O[C@H](CO)[C@@H](O)[C@H](N)[C@H]3O)[C@H](N)C[C@@H]2N)[C@H](O)[C@@H](O)[C@@H]1O`, the activity, negative = cell killing in experiment [1] (setting [6]) was 3.71%; in experiment [1] (setting [7]), -14.2%; in experiment [1] (setting [8]) it was 0.603%; in experiment [1] (setting [9]), -23.6%. Moreover, the Potency result in the experiment on astro was “inactive”.
As for `O=P(O)(O)CP(=O)(O)O`, the activity, negative = cell killing is -7.32% in experiment [1] (setting [2]), -1.92% in experiment [1] (setting [3]), -22% in experiment [1] (setting [4]) and -17.6% in experiment [1] (setting [5]). Further, the Potency result in the experiment with astro was “inactive”.
For `FC(F)(F)C(F)(F)C(F)(F)C(F)(F)C(F)(F)F` the same measures were 3%, -24.7%, -8.67%, -13.9% and “inactive”.
Turning to `O=C(OCc1ccccc1)c1cccnc1`, the activity, negative = cell killing in experiment [1] (setting [2]) was -17.7%; in experiment [1] (setting [3]) it was -1.76%; in experiment [1] (setting [4]), -18.6%; in experiment [1] (setting [5]), 7.49%. Also, the Potency result in the experiment with astro is “inactive”.
Taken in the same sequence, the figures for `CCCc1ccc(C(=O)O)cc1` were -12.5%, -19.9%, -22.4%, 3.37% and “inactive”.
On to `CC(C)N1CCN(c2ccc(OC[C@H]3CO[C@](Cn4cncn4)(c4ccc(Cl)cc4Cl)O3)cc2)CC1`, for which, in experiment [1] (setting [6]), the activity, negative = cell killing is -6.28%. The Potency in experiment [1] (tumour line A) was 2.51 µM (active); in experiment [1] (tumour line B), 14.1 µM (active); in experiment [1] (tumour line D) it was 10 µM (active). The Potency entry with astro was “inactive”.
Take `NC(N)=NCC1COC2(CCCCC2)O1` (stereo not given): the activity, negative = cell killing in experiment [1] (setting [6]) was -12.8%; in experiment [1] (setting [7]) it was -14.2%; in experiment [1] (setting [8]), -12.9%; in experiment [1] (setting [9]), -18.6%. For the same compound, in the experiment on astro, the Potency entry was “inactive”.
For `CC1CS(=O)(=O)CCN1/N=C/c1ccc([N+](=O)[O-])o1` (stereo not given) the same measures were -27.2%, -10%, -29.2%, -23% and “inactive”.
Taken in the same sequence, the figures for `O=C1NCCN1c1ncc([N+](=O)[O-])s1` were -26.4%, -0.147%, -24%, -10.3% and “inactive”.
Take `C=Cc1c(C)c2cc3nc(cc4[nH]c(cc5nc(cc1[nH]2)C(C)=C5CCC(=O)OC)c(CCC(=O)O)c4C)[C@@]1(C)C3=CC=C(C(=O)OC)[C@H]1C(=O)OC`: the activity, negative = cell killing in experiment [1] (setting [2]) is -5.62%; in experiment [1] (setting [3]) it was -3.48%; in experiment [1] (setting [4]), -5.65%; in experiment [1] (setting [5]) it was -20.1%. Further, in the experiment on astro, the Potency entry is “inactive”.
As to `CC1(C)S[C@@H]2[C@H](NC(=O)C3(N)CCCCC3)C(=O)N2[C@H]1C(=O)O`, the activity, negative = cell killing in experiment [1] (setting [2]) is -3.31%; in experiment [1] (setting [3]), -4.88%; in experiment [1] (setting [4]), -7.56%; in experiment [1] (setting [5]), -20.1%. Besides, the Potency entry with astro was “inactive”.
For `CO/N=C(\C(=O)N[C@@H]1C(=O)N2C(C(=O)O)=CCS[C@H]12)c1csc(N)n1`, the activity, negative = cell killing in experiment [1] (setting [2]) is -10.9%; in experiment [1] (setting [3]) it was -17.7%; in experiment [1] (setting [4]) it was -10.3%; in experiment [1] (setting [5]) it was -14%. Further, the Potency entry in the experiment on astro was “inactive”.
For `O=C1NC(=O)[C@H]2[C@@H]1[C@@H]1C=C[C@H]2C1` the same measures were -11.5%, -1.45%, -23%, -6.43% and “inactive”.
`CN1CCc2c(c3ccccc3n2Cc2ccccc2)C1`: the values for the activity, negative = cell killing in experiment [1] (setting [6]), in experiment [1] (setting [7]) and in experiment [1] (setting [8]) were -5.19%, -12.3% and -14.4%, respectively. Moreover, the Potency in experiment [1] (tumour line A) was 5.62 µM (active). The Potency entry in the experiment on astro is “inactive”.
As for `O=C(Cc1cccs1)N[C@@H]1C(=O)N2C(C(=O)[O-])=C(C[n+]3ccccc3)CS[C@H]12`, the activity, negative = cell killing in experiment [1] (setting [2]) is -13.3%; in experiment [1] (setting [3]) it was 8.29%; in experiment [1] (setting [4]), -29.7%; in experiment [1] (setting [5]), -10.2%. Also, the Potency result in the experiment on astro was “inactive”.
For `CCN(CC)C(=S)S` the same measures were -1.95%, -9.18%, -29.6%, -13.5% and “inactive”.
Taken in the same sequence, the figures for `Cc1cc(C(=O)NCCc2ccc(S(=O)(=O)NC(=O)NN3CCCCCC3)cc2)no1` were -15.9%, -13.6%, -31.1%, -10.9% and “inactive”.
As to `CC(=O)[O][Al][O]C(C)=O`, the activity, negative = cell killing is -5.15% in experiment [1] (setting [2]), -14.6% in experiment [1] (setting [3]), -26.4% in experiment [1] (setting [4]) and -11.8% in experiment [1] (setting [5]). The Potency entry in the experiment with astro was “inactive”.
`O=C(O)c1cc(O)c2c(c1)[C@H]([C@H]1c3cc(C(=O)O)cc(O)c3C(=O)c3c(O[C@@H]4O[C@H](CO)[C@@H](O)[C@H](O)[C@H]4O)cccc31)c1cccc(O[C@@H]3O[C@H](CO)[C@@H](O)[C@H](O)[C@H]3O)c1C2=O`: the activity, negative = cell killing in experiment [1] (setting [2]) is -24.5%; in experiment [1] (setting [3]), -3.04%; in experiment [1] (setting [4]), -24%; in experiment [1] (setting [5]), -0.084%. In addition, the Potency entry with astro is “inactive”.
With `CCCCC(CC)CCC(CC(C)C)OS(=O)(=O)O` (stereo not given), the activity, negative = cell killing in experiment [1] (setting [2]) is -14.6% and -5.66%; in experiment [1] (setting [3]), -13.9% and 2.49%; in experiment [1] (setting [4]), -21.7% and -3.22%; in experiment [1] (setting [5]), -16.9% and 4.88%. In addition, the Potency entry in the experiment with astro is “inactive”.

Values taken from PubChem BioAssay (NCATS).
